Measured values from PubChem BioAssay AID1159580 (chemical genetic matrix, 2015).
The whole screen tested about 5,500 compounds, of which about 2,000 (36%) were called active. About 18% were inconclusive and are not listed. Rule as the data show it: active = normalized growth mostly below about 0.91 (no sharp cut-off); inconclusive = no clear call, values can overlap the other calls; inactive = mostly above about 0.92. Some of the results follow.

Experiment: chemical genetic growth profiling, strain panel (AID 1159580);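 also: tested at 20 µM; growth read once vehicle control cultures reached saturation at 30 °C; 1 = growth at the plate median or of vehicle wells; lower values mean less growth of the strain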
Settings: growth OD

Measured: normalized growth

NC(N)=NOCC[C@H](N)C(=O)O
inactive: S. cerevisiae deletion strains, locus YJR043C, strain POL32, active compounds read low 1 | S. cerevisiae deletion strains, locus YJR075W, strain HOC1, active compounds read low 0.983 | S. cerevisiae deletion strains, locus YKL009W, strain mrt4, active compounds read low 0.971 | S. cerevisiae deletion strains, locus YKL068W, active compounds read low 0.978 | S. cerevisiae deletion strains, locus YKL085W, strain MDH1 (second series), active compounds read low 0.969 | S. cerevisiae deletion strains, locus YKL085W, strain MDH1, active compounds read low 0.969 | S. cerevisiae deletion strains, locus YKL160W, strain elf1, active compounds read low 1.01 | S. cerevisiae deletion strains, locus YKL190W, strain CNB1, active compounds read low 0.995 | S. cerevisiae deletion strains, locus YKR001C, strain vps1, active compounds read low 1 | S. cerevisiae deletion strains, locus YKR026C, strain gcn3, active compounds read low 1.01 | S. cerevisiae deletion strains, locus YKR091W, strain srl3, active compounds read low 1.01 | S. cerevisiae deletion strains, locus YLL001W, strain dnm1, active compounds read low 1.01 | S. cerevisiae deletion strains, locus YLL026W, active compounds read low 1.01 | S. cerevisiae deletion strains, locus YLL041C, strain sdh2, active compounds read low 1.01 | S. cerevisiae deletion strains, locus YLR027C, strain aat2, active compounds read low 1.01 | S. cerevisiae deletion strains, locus YLR039C, strain RIC1, active compounds read low 0.933 | S. cerevisiae deletion strains, locus YLR058C, strain SHM2, active compounds read low 0.984 | S. cerevisiae deletion strains, locus YLR102C, strain apc9, active compounds read low 0.988 | S. cerevisiae deletion strains, locus YLR221C, strain rsa3, active compounds read low 1.02 | S. cerevisiae deletion strains, locus YLR258W, strain gsy2, active compounds read low 1.01 | S. cerevisiae deletion strains, locus YLR262C, strain YPT6 (second series), active compounds read low 1.02 | S. cerevisiae deletion strains, locus YLR262C, strain YPT6, active compounds read low 0.954 | S. cerevisiae deletion strains, locus YLR268W, strain sec22, active compounds read low 1.03 | S. cerevisiae deletion strains, locus YLR320W, strain mms22, active compounds read low 1.02 | S. cerevisiae deletion strains, locus YLR330W, strain CHS5, active compounds read low 0.977 | S. cerevisiae deletion strains, locus YLR342W, strain FKS1 (second series), active compounds read low 1.01 | S. cerevisiae deletion strains, locus YLR342W, strain FKS1, active compounds read low 0.992 | S. cerevisiae deletion strains, locus YLR357W, strain rsc2, active compounds read low 1.03 | S. cerevisiae deletion strains, locus YLR370C, strain arc18, active compounds read low 1.02 | S. cerevisiae deletion strains, locus YLR371W, strain rom2, active compounds read low 0.964 | S. cerevisiae deletion strains, locus YLR384C, strain iki3, active compounds read low 1.01 | S. cerevisiae deletion strains, locus YLR418C, strain cdc73, active compounds read low 1.02 | S. cerevisiae deletion strains, locus YML016C, strain PPZ1, active compounds read low 0.992 | S. cerevisiae deletion strains, locus YML032C, strain rad52, active compounds read low 0.976 | S. cerevisiae deletion strains, locus YML120C, strain ndi1, active compounds read low 1.02 | S. cerevisiae deletion strains, locus YML124C, strain tub3, active compounds read low 0.996 | S. cerevisiae deletion strains, locus YMR058W, strain fet3, active compounds read low 1 | S. cerevisiae deletion strains, locus YMR078C, strain ctf18, active compounds read low 0.998 | S. cerevisiae deletion strains, locus YMR125W, strain sto1, active compounds read low 1 | S. cerevisiae deletion strains, locus YMR129W, active compounds read low 1.02 | S. cerevisiae deletion strains, locus YMR205C, strain PFK2, active compounds read low 1.01 | S. cerevisiae deletion strains, locus YMR223W, strain ubp8, active compounds read low 0.976 | S. cerevisiae deletion strains, locus YMR231W, strain pep5, active compounds read low 1.02 | S. cerevisiae deletion strains, locus YMR263W, strain SAP30, active compounds read low 1.01 | S. cerevisiae deletion strains, locus YMR307W, strain GAS1, active compounds read low 1.06 | S. cerevisiae deletion strains, locus YNL067W, strain RPL9B, active compounds read low 1.02 | S. cerevisiae deletion strains, locus YNL071W, strain lat1, active compounds read low 1.01 | S. cerevisiae deletion strains, locus YNL128W, strain TEP1, active compounds read low 0.992 | S. cerevisiae deletion strains, locus YNL153C, strain GIM3, active compounds read low 1.03 | S. cerevisiae deletion strains, locus YNL209W, strain ssb2, active compounds read low 1 | S. cerevisiae deletion strains, locus YNL233W, strain BNI4, active compounds read low 1.03 | S. cerevisiae deletion strains, locus YNL248C, strain rpa49, active compounds read low 1.02 | S. cerevisiae deletion strains, locus YNL250W, strain rad50, active compounds read low 0.961 | S. cerevisiae deletion strains, locus YNL271C, strain bni1, active compounds read low 0.973 | S. cerevisiae deletion strains, locus YNL298W, strain CLA4, active compounds read low 0.989 | S. cerevisiae deletion strains, locus YNL307C, strain MCK1, active compounds read low 1 | S. cerevisiae deletion strains, locus YNL322C, strain KRE1 (second series), active compounds read low 1.01 | S. cerevisiae deletion strains, locus YNL322C, strain KRE1, active compounds read low 0.984 | S. cerevisiae deletion strains, locus YNR049C, strain mso1, active compounds read low 1.01 | S. cerevisiae deletion strains, locus YNR052C, strain pop2, active compounds read low 0.974 | S. cerevisiae deletion strains, locus YOL006C, strain TOP1, active compounds read low 1.07 | S. cerevisiae deletion strains, locus YOL012C, strain htz1 1.13 | S. cerevisiae deletion strains, locus YOL147C, strain pex11, active compounds read low 0.986 | S. cerevisiae deletion strains, locus YOR001W, strain rrp6, active compounds read low 1.03 | S. cerevisiae deletion strains, locus YOR061W, strain CKA2, active compounds read low 0.991 | S. cerevisiae deletion strains, locus YOR069W, strain VPS5, active compounds read low 0.994 | S. cerevisiae deletion strains, locus YOR070C, strain gyp1, active compounds read low 1.02 | S. cerevisiae deletion strains, locus YOR080W, strain dia2, active compounds read low 1.02 | S. cerevisiae deletion strains, locus YOR083W, strain WHI5, active compounds read low 1 | S. cerevisiae deletion strains, locus YOR106W, strain vam3, active compounds read low 1.01 | S. cerevisiae deletion strains, locus YOR136W, strain idh2, active compounds read low 0.988 | S. cerevisiae deletion strains, locus YOR144C, strain elg1, active compounds read low 0.989 | S. cerevisiae deletion strains, locus YOR184W, strain ser1, active compounds read low 0.971 | S. cerevisiae deletion strains, locus YOR265W, strain rbl2, active compounds read low 1.01 | S. cerevisiae deletion strains, locus YOR270C, strain vph1, active compounds read low 1.04 | S. cerevisiae deletion strains, locus YOR290C, strain snf2, active compounds read low 1.02 | S. cerevisiae deletion strains, locus YOR316C, strain cot1, active compounds read low 0.992 | S. cerevisiae deletion strains, locus YPL051W, strain arl3, active compounds read low 1.01 | S. cerevisiae deletion strains, locus YPL055C, strain LGE1, active compounds read low 1.02 | S. cerevisiae deletion strains, locus YPL078C, strain atp4, active compounds read low 1.02 | S. cerevisiae deletion strains, locus YPL106C, strain sse1, active compounds read low 1.03 | S. cerevisiae deletion strains, locus YPL240C, strain hsp82, active compounds read low 1 | S. cerevisiae deletion strains, locus YPL241C, strain CIN2, active compounds read low 0.993 | S. cerevisiae deletion strains, locus YPR119W, strain clb2, active compounds read low 0.996 | S. cerevisiae deletion strains, locus YPR141C, strain kar3, active compounds read low 0.988 | S. cerevisiae deletion strains, locus YPR163C, strain tif3, active compounds read low 0.983 | S. cerevisiae deletion strains, locus YPR167C, strain met16, active compounds read low 0.985 | S. cerevisiae deletion strains, strain wtn01, active compounds read low 0.999 | S. cerevisiae strains, strain wild type, active compounds read low 0.992
